Hits are enriched below; roughly 5.2% of the tested compounds scored in any of these assays.
Sfp PPTase inh: blocks B. subtilis Sfp PPTase activity; Biochemical Sfp PPTase activity, qHTS; 310,000 tested, 3.5% active; Potency, µM, inactives show largest response in the series, negative = inhibition, usual class: inhibitors; Q9F4F7;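 note: the enzyme is Sfp with the accession as filed and its product quenches rhodamine fluorescence; potency is the fitted concentration of half-maximal effect; 0% = enzyme reaction without inhibitor and -100% = no enzyme wells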
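Sfp 15 nM + cpd, 15 min RT; start w/ rhodamine-CoA 5 uM, BHQ-2-YbbR 12.5 uM (final); 50 mM Hepes pH 7.6, 10 mM MgCl2, 0.01% NP-40, 0.01% BSA; read 525/598 nm at 0 and 30 min.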
Tau fibril FP: tau fibrillization inhibition (FP) | P10636 | K18 P301L tau heparin fibrillization, Alexa594 FP, 6 h | Potency, µM (doses to about 57.7 µM), inactives show top-dose activity, negative = inhibition, hits mostly inhibitors | 280,000 tested, 0.39% active | AID 1468; note: potency is the fitted concentration of half-maximal effect; nearly all actives have a fitted effect of over 55% in size
Target sequence (P10636 561-689 P618L limits assumed): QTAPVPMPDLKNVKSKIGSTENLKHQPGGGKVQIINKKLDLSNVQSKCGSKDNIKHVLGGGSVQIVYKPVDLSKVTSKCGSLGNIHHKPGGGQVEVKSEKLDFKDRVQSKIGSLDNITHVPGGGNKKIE
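K18 P301L tau (15 uM unlabeled/0.24 uM Alexa 594-labeled, final) + compound + heparin 20 uM final; 100 mM NaOAc pH 7; 6 hr 37 C; ThT 30 uM final added, 1 hr RT; FP ex 555/em 632 nm.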
Tau fibril ThT: tau fibrillization inhibition (ThT binding). recombinant tau K18 P301L, heparin-induced fibrillization, ThT fluorescence. Potency, µM (titrated, usually from 57.4 µM), for inactives: top-dose activity, negative = inhibition, usual class: inhibitors. P10636. 270,000 tested, 2.1% active; note: potency is the fitted concentration of half-maximal effect; nearly all actives have a fitted effect of over 55% in size
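Recombinant human tau K18 fragment […] carrying P301L, 15 uM unlabeled plus 0.24 uM Alexa 594-labeled, was fibrillized with 20 uM heparin in 100 mM sodium acetate pH 7 for 6 hr at 37 C; 30 uM ThT fluorescence read after 1 hr.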
Tau fluor counter: counter-screen for tau fibril formation inhibitors; tau K18 P301L Alexa594 fluorescence, heparin fibrillization; Potency, µM (titrated, usually from 57.7 µM), without a hit: top-dose activity change, negative = decrease; 280,000 tested, 0.93% active; AID 1463; note: potency is the fitted concentration of half-maximal effect; nearly all actives have a fitted effect of over 55% in size
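Human tau K18 P301L (15 uM unlabeled, 0.24 uM Alexa 594-labeled) in 100 mM sodium acetate pH 7 with 20 uM heparin, 6 hr at 37 C. ThT 30 uM added, 1 hr ambient; Alexa 594 FP and total fluorescence read at 555/632 nm.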
FBPA coupling cs: coupling enzyme interference in Giardia aldolase counter-screen; coupling enzyme system counterscreen, AmpLite Red fluorescence; activity change, negative = inhibition, % at 58.2 µM, hits read low; 290,000 tested, 0.67% active; AID 2472; in the data active = activity change below about -30%
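Final compound at 57.5 uM, incubated 10 min at RT with coupling enzyme reagent (glyceraldehyde-3-phosphate), then 20 min with substrate and AmpLite Red detection. Fluorescence read at 525/598 nm; tests interference with the coupling assay, not aldolase inhibition.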
* marks the source's active call; other numbers are inactive results; ? = inconclusive; . = not tested or not shown; [ ] = dose if it differs, or a comment. Unless noted, calls come from the whole dose curve; as a rule, active = well fitted curve in the direction sought with a large enough effect; inconclusive = small, poorly fitted or top-dose-only effect, or another doubt; inactive = no such curve, though single readings can be large; an effect the other way counts as inactive or inconclusive. Unless noted, % is set by controls: 0 for no effect and ±100 for the full control effect.

SMILES	Sfp PPTase inh	Tau fibril FP	Tau fibril ThT	Tau fluor counter	FBPA coupling cs
N#Cc1c(Nc2ccccc2Cl)s[nH]c1=O	3.98µM*	8.91µM*	7.94µM*	?	9.3
COc1ccc(-c2[nH]c(-c3cccc(OC)c3)nc2SCC(=O)Nc2ccc3c(c2)OCO3)cc1	.	7.0%	?	6.31µM*[quencher]	.
O=[N+]([O-])c1ccc2c(c1)ncn2-c1ccccc1	-6.1%	-5.1%	-12.2%	-14.8%	-6.1
S=c1[nH]nc(Nc2cccc3ccccc23)s1	39.8µM*	-2.7%	?	?	5.0
COc1ccc(NC(=O)Nc2nnc(-c3ccccc3SCc3ccccc3)s2)cc1	-12.8%	?	-5.5%	3.55µM*[quencher]	-0.1
CCOC(=O)c1c(C)c(-c2ccccc2)n(CC(=O)Nc2cc(C)ccc2OC)c1C	.	-2.1%	-9.7%	-18.9%	.
Fc1ccc(Nc2nc(SCc3cccc(Cl)c3)nc3ccccc23)cc1	.	8.91µM*	11.4%	?	.
Cc1cc(C(=O)CSc2nnnn2C)c(C)n1Cc1ccco1	-4.6%	10.8%	-9.1%	-4.5%	1.6
c1n[nH]c(NC2=NCCC2)n1	44.7µM*	-0.3%	-2.9%	4.8%	2.6
Cc1ccccc1Oc1nc2c(c(=O)n(C)c(=O)n2C)n1Cc1ccc(Br)cc1	.	-3.0%	-0.4%	2.0%	.
O=C1C2ON(c3ccccc3)C(c3ccccc3F)C2C(=O)N1c1ccccc1 (stereo not drawn)	-0.1%	4.1%	3.6%	1.3%	0.3
O=C(O)CC/C=C\CC[C@H]1[C@@H](N2CCCCC2)[C@@H](O)C[C@@H]1OCc1ccc(-c2ccccc2)cc1	-8.1%	-0.6%	-1.4%	-3.1%	-1.5
CCOC(=O)c1sc2nc(N3CCOCC3)c3c(c2c1N)CCCC3	7.3%	-2.0%	-11.9%	-18.1%	0.0
CCOC(=O)c1c(C)n(CCOc2ccccc2)c2ccc(O)cc12	70.8µM*	.	.	.	2.6
Cc1ccc(C2=N/C(=C\c3cccs3)C(=O)N2Nc2ccccc2)cc1	-4.9%	-4.9%	?	?	0.0
CCOP(=O)(OCC)C(C#N)=C1SCN(c2ccc(Cl)cc2)CS1	?	?	2µM*	-24.5%	1.1
Cc1ccc(NC(=O)CNCCCN2CCOCC2)cc1S(=O)(=O)N1CCCCC1	79.4µM*	2.7%	-4.0%	-6.8%	0.9
Cc1ccc(C)c(-n2c(N)c(C(N)=O)sc2=S)c1	-2.3%	-5.5%	-3.9%	-15.6%	-0.9
CC(C)C[C@H](NC(=O)c1[nH]cnc1C(=O)Nc1ccc(Cl)cc1)C(=O)OC(C)(C)C	25.3%	11.2µM*	17.7%	-25.9%	-7.1
CCCOc1ccc(C2c3c(-c4ccccc4O)n[nH]c3C(=O)N2CCc2ccccc2)cc1OCC (stereo not drawn)	.	-10.5%	?	?	.
O=C(CN1CCCC1)Nc1c2c(nc3ccccc13)N(Cc1ccccc1)CC2	14.1µM*	0.0%	-22.4%	-17.7%	1.2
CCN(c1ccccc1)S(=O)(=O)c1cc(C(=O)Nc2ccc(F)c(F)c2)ccc1F	16.6%	14.1µM*	8.4%	?	0.9
Cn1c(N)c(C#N)c2c(c1=S)COC(C)(C)C2	10.2%	-4.8%	-6.4%	-7.0%	-8.1
Fc1ccccc1CSc1ncnc2c1oc1ccccc12	-14.7%	-6.5%	?	-14.4%	0.8
CC1(C)Cc2c(C#N)c(N)sc(=S)c2CS1	15.8µM*	-5.0%	17.8µM*	?	-43.7*
SMILES	Sfp PPTase inh	Tau fibril FP	Tau fibril ThT	Tau fluor counter	FBPA coupling cs
COc1ccccc1CNC(=O)Cn1c(=O)ccc2cc(S(=O)(=O)N3CCCC3)ccc21	.	-3.1%	7.3%	-4.8%	.
CCc1ccc(-c2csc(-c3cc4cc(Br)ccc4oc3=O)n2)cc1	.	-5.7%	-0.4%	-9.0%	.
COc1ccccc1NC(=O)/C=C\c1ccco1	56.2µM*	.	.	.	-0.5
CCC/C=C1/CCCOC(C(=O)NCC2CC2)(C(F)(F)F)C1 (stereo not drawn)	9.6%	.	.	.	1.8
COc1ccc(C2/C=C\CN(C(=O)c3ccccc3)C(C)C(=O)N2Cc2ccc(F)cc2)cc1 (stereo not drawn)	-5.8%	.	.	.	-0.4
COC(=O)c1sccc1S(=O)(=O)N1CCN(c2cccc(C)c2)C(C)C1 (stereo not drawn)	.	-4.7%	-6.4%	-12.0%	.
Cc1c(C(=O)NCc2ccccc2Cl)sc2nc3n(c(=O)c12)CCCCC3	.	?	-11.7%	-12.2%	.
Cc1ccc(Cn2ccn(CC(=O)Nc3ccccc3C(F)(F)F)c(=O)c2=O)cc1	.	-10.5%	1.3%	-25.6%	.
Cc1cc(C)n(-c2nc(N(c3ccccc3)c3ccccc3)nc(-n3nc(C)cc3C)n2)n1	50.1µM*	?	20µM*	3.5%	0.8
C=CCc1cccc2cc(C(=O)Nc3ccc(F)cc3)c(=O)oc12	10.9%	-2.1%	-10.3%	-11.6%	-1.2
Cc1ccn2c(=O)cc(COc3cccc(NC(=O)Nc4cccc(Cl)c4C)c3)nc2c1	.	-7.2%	?	-23.0%	.
COc1ccc(-c2noc(CCC(=O)Nc3ccccc3Cl)n2)cc1OC	.	-10.8%	?	-26.9%	.
COc1ccc2nc(NC(=O)c3nc(S(=O)(=O)Cc4ccccc4)ncc3Cl)sc2c1	.	-7.7%	8.91µM*	?	.
Cc1cc(Cl)ccc1-n1c(-c2cccnc2)n[nH]c1=S	17.8µM*	-1.8%	-12.0%	-6.9%	6.4
Cc1cccc(CS(=O)(=O)CC2Nc3ccc(C(=O)NCc4ccccc4Cl)cc3NC2=O)c1 (stereo not drawn)	.	?	?	-12.3%	.
COc1ccc(OC)c(NC(=O)c2ccc(CN(c3cc(Cl)ccc3C)S(=O)(=O)c3ccccc3)cc2)c1	79.4µM*	-13.4%	-9.2%	-29.0%	-29.9
O=[N+]([O-])c1ccc(N2CCOCC2)cc1N1CCCCC1	-6.7%	0.8%	?	1.5%	-1.1
COc1ccccc1N1CCN(c2ccc(NC(=O)c3ccc(C)cc3)cc2C(=O)O)CC1	.	-1.3%	-7.2%	-0.8%	.
Cc1nc2ccccc2n1CCc1nc2c3ccccc3nc(SCc3ccccc3F)n2n1	.	-6.3%	-11.4%	-7.1%	.
CCOC(=O)c1nc(Nc2ccc(C(=O)O)cc2)c2ccccc2n1	8.3%	-6.2%	-10.2%	-8.4%	0.0
O=C(Cc1ccccc1)NCCc1csc2nc(-c3ccc(Cl)cc3)nn12	.	-5.6%	-3.7%	-17.4%	.
N#C/C(=C\c1cc2ccccc2nc1N1CCOCC1)C(=O)Nc1ccc(N2CCOCC2)cc1	17.5%	-5.6%	14.1µM*	?	-0.3
COc1ccc(-n2c(CN3CCC(C)CC3)nc3ccc([N+](=O)[O-])cc3c2=O)c(OC)c1	25.1µM*	1.5%	?	-14.8%	-2.9
CCN(CC)Cc1cc(O)c(CN(CC)CC)cc1O	10µM*	?	11.2µM*	?	-33.3*
Cc1cc(Nc2ccccc2)nc(-c2ccccc2O)n1	-5.9%	28.2µM*	?	11.2µM*[quencher]	-2.4
